About 2,100 (0.53%) of roughly 400,000 compounds were called active. Not shown: some 14% with an inconclusive outcome. No rule for the calls is given here. Shown is part of a subset that was picked to be rich in actives.

The target in this assay is Ataxin-2 (Homo sapiens) (UniProt Q99700). Kind of assay: qHTS for Inhibitors of ATXN expression. Type of assay: functional.
Sequence of Ataxin-2 (Homo sapiens) (Q99700 whole entry): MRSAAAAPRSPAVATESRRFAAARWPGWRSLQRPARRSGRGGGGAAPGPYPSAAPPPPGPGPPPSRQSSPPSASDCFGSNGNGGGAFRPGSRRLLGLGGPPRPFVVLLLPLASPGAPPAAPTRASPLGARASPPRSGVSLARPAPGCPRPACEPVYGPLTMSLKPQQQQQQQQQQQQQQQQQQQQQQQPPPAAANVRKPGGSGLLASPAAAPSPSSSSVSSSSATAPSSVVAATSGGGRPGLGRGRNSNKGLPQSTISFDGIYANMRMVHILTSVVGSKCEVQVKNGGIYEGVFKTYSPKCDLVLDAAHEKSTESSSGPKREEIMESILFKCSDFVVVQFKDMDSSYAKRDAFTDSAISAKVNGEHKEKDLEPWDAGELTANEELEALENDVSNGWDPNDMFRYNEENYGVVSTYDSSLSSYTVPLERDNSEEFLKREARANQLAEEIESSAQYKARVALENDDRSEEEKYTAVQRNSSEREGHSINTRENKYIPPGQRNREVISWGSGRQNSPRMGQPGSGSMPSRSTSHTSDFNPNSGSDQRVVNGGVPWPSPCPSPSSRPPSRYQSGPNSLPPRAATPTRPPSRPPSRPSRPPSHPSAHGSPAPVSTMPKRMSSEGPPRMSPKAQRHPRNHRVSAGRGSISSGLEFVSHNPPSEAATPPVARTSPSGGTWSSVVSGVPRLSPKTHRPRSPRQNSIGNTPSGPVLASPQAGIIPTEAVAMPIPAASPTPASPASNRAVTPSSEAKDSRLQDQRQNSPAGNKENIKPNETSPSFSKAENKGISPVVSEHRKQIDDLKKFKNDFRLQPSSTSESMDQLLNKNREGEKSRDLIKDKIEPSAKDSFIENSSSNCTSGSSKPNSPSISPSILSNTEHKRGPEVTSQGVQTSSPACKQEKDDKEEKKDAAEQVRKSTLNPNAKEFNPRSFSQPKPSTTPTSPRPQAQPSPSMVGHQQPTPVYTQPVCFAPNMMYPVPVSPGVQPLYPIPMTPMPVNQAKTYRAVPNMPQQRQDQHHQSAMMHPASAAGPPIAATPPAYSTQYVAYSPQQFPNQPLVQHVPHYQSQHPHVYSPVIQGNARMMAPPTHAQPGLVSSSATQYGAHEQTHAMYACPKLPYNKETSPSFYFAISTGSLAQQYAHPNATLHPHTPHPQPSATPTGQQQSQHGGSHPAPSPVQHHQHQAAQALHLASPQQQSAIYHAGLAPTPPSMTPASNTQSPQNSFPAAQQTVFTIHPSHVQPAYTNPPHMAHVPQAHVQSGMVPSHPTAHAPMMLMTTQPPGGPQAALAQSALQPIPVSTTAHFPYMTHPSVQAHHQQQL
`COc1ccc(CNc2cc(C)nc3ccc(OC)cc23)cc1`: the Potency result was “inactive”. Next, `COc1ccc(N(C(=O)c2cnccn2)C(C(=O)NCc2ccccc2)c2ccc(O)cc2)cc1` (stereo unspecified): “inactive”; `C=C(C)CNC(=O)c1ccc2nc(Cc3ccc(OC)cc3)oc2c1`: “inactive”.

Take `CC(C)NCC(O)Cn1c2c(c3ccccc31)CCc1c-2cnn1-c1ccccc1` (stereo unspecified): the Potency is 25.1 µM (active). As for `COc1cc(NC(=O)c2cc(Cl)ccc2Cl)ccc1NC(=O)c1cc2ccccc2o1`, the Potency was 22.4 µM (active). To `CCOC(=O)c1c(C)[nH]c2c1-c1ccccc1C(=O)C2=O` belongs 2.82 µM (active); to `CCc1cc(=O)oc2c(C)c3c(cc12)CN(CCc1ccccc1)CO3`, “inactive”. Next, `Cc1cccn2c(=O)c3cc(C(=O)NC4CCCC4)c(=N)n(Cc4ccc(F)cc4)c3nc12`: “inactive”; `CC(C)Cc1ccc(C(C)CC2=CCC(CN(C)C)C2=O)cc1` (stereo unspecified): 22.4 µM (active). Next, `CCCn1c(CC)nc([N+](=O)[O-])c1S(=O)(=O)c1ccccc1`: 35.5 µM (active); `Cc1ccc(Nc2nc(-c3ccccc3)cs2)nc1`: “inactive”; `CCN(CC)S(=O)(=O)c1ccc(C(=O)OCCN2C(=O)c3cccc4c(N5CCOCC5)ccc(c34)C2=O)cc1`: “inactive”. With `CC(C)c1cc(NCc2ccccn2)n2c(nc3ccccc32)c1C#N`, the Potency result was “inactive”. For `Cc1ccccc1NC(=O)COc1ccc(Br)cc1C`, the Potency result was “inactive”. Regarding `O=C(/C=C/c1cn(CC(O)CN2CCCCCC2)c2ccccc12)c1cccs1` (stereo unspecified), the Potency result was “inactive”.

As to `O=C(OCc1cn([C@H]2CN(CC3CCCCC3)[C@@H](c3ccc(Cl)cc3)C[C@@H]2O)nn1)c1ccccc1`, the Potency is 35.5 µM (active). Take `CCc1ccccc1N1CC(c2nnc(NC(=O)c3ccco3)s2)CC1=O` (stereo unspecified): the Potency entry was “inactive”. To `CCOc1ccc(OCCOc2ccc(/C=C/C(=O)O)cc2OCC)cc1` belongs “inactive”; to `N#Cc1c(N)n(-c2ccc(C(=O)O)cc2)c2nc3ccccc3nc12`, “inactive”. Regarding `Cc1ccc(C)c(Nc2nc3nonc3nc2Nc2cccc(C)c2C)c1`, the Potency was 10 µM (active). Next, `O=S(=O)(c1ccccc1)c1ccc(N2CCCCCC2)cc1`: “inactive”; `CC1(C(=O)Nc2cccc3ccccc23)CC1(Br)Br` (stereo unspecified): “inactive”. `CN1c2ccccc2Oc2nnc(Cl)cc21`: the Potency result was “inactive”. To `COC(=O)c1cn(C(=O)c2cc(C)cc(C)c2)c2ccccc12` belongs “inactive”. To `Cc1cc(Nc2cccc(Cl)c2)nc2ccc(NC(=O)c3cncc(Br)c3)cc12` belongs “inactive”; to `CC(=O)c1cccc(NC(=O)/C=C/c2ccc([N+](=O)[O-])s2)c1`, 5.97 µM (active). Consider `O=C(CSc1nnc(O)nc1O)N/N=C/C=C/c1ccccc1`, for which the Potency result was “inactive”. On to `CC1(C)CC(=O)C2=C(C1)N1C(=C(C#N)C2c2ccc(Cl)cc2)N=C(N)c2ccccc21` (stereo unspecified), for which the Potency is 22.4 µM (active). As to `O=C(NCc1nnc2c3ccccc3c(-c3ccccc3)nn12)c1ccc(Cl)cc1`, the Potency result is “inactive”. Next, `COc1ccc2c(c1)cc(C(=O)N/N=C/c1c(O)c(C(=O)O)cc3ccccc13)n2C`: “inactive”; `CCOC(=O)c1sc(-c2ccc(Cl)cc2)nc1O`: “inactive”. Next, `Fc1cccc(Cl)c1CNc1ccc(N2CCCC2)cc1`: “inactive”. Next, `Cc1c(C)n(Cc2ccccc2)c2ccc(C(=O)O)cc12`: “inactive”; `CCOc1cccc(CN2CCCC(C(=O)c3cccc(C(F)(F)F)c3)C2)c1O` (stereo unspecified): “inactive”. In the case of `CC(C(=O)Nc1nc(-c2ccc(F)c(F)c2)cs1)N1C(=O)C2CC=CCC2C1=O` (stereo unspecified), the Potency result is “inactive”. As for `O=[N+]([O-])c1cccc(Nc2c3ccccc3nc3ccccc23)c1`, the Potency result was “inactive”. As for `CCCCC(NC(=O)Cc1c(C)c2cc3c4c(oc3cc2oc1=O)CCCC4)C(=O)O` (stereo unspecified), the Potency result is “inactive”. Next, `CCOC(=O)N1CCN(C(=O)C2CCN(C(=O)c3ccccc3C)CC2)CC1`: 35.5 µM (active); `CC(NCc1cccc(OCc2ccccc2)c1)C(O)c1ccccc1` (stereo unspecified): 25.1 µM (active); `COCC1CCCN(Cc2cn(-c3ccccc3F)nc2-c2cc(C)sc2C)C1` (stereo unspecified): “inactive”. Next, `COCCCn1c(C)nnc1SCc1ccc(C(C)(C)C)cc1`: “inactive”; `Cc1ccc(Nc2ncc(C(=O)N3CCN(c4ccc(F)cc4)CC3)c3ccccc23)cc1Cl`: “inactive”.

For `CCOC(=O)c1s/c(=N\C(=O)/C=C/c2cccs2)n(C)c1C`, the Potency entry is “inactive”. To `COc1ccc([N+](=O)[O-])cc1NC(=O)CC(c1ccccc1)c1ccccc1` belongs “inactive”; to `Nc1c(C(=O)Nc2ccccc2)sc2nc(-c3ccco3)ccc12`, “inactive”; to `CCCOc1ccc(C2C(C(=O)OC)=CN(CCOC)C=C2C(=O)OC)cc1`, “inactive”. Next, `COc1ccc(/C=N/NC(=O)c2ccncc2)cc1CN1CCOCC1`: “inactive”; `C[C@@H]1CN([C@H](C)CO)S(=O)(=O)c2ccc(C#C[C@@H](C)O)cc2O[C@@H]1CN(C)Cc1ccc(-c2ccccc2)cc1`: 20 µM (active); `CCCCCn1c(CCNC(=O)c2cccc(C)c2)nc2ccccc21`: 31.6 µM (active). Next, `Cc1ccc(/C=C(\NC(=O)c2ccc(C)cc2)c2n[nH]c(S)n2)cc1`: 25.1 µM (active); `Cc1ccc(OCC(=O)Nc2ccc(Cl)cc2)c(-n2nc3ccccc3n2)c1`: 39.8 µM (active).

As to `O=C(COC(=O)c1ccccc1C(=O)c1ccc(Cl)c([N+](=O)[O-])c1)NC1CCCCCC1`, the Potency is 35.5 µM (active). On to `COc1ccc(NC(=O)c2c(NCc3cccc(F)c3)sc3c2CCC3)c(OC)c1`, for which the Potency was 25.1 µM (active). To `CCOC(=O)CSC1=NC(=O)/C(=C\c2ccc(OC(C)=O)cc2)S1` belongs 28.2 µM (active). Take `NNC(=O)C1CC1(c1ccccc1)c1ccccc1` (stereo unspecified): the Potency result was “inactive”. With `COc1ccc(-c2nnc(-c3ccc(F)cc3)o2)cc1`, the Potency result is “inactive”. Regarding `O=C(O)CCCCCNS(=O)(=O)c1ccc2c3c(cccc13)C(=O)N2`, the Potency entry was “inactive”. Next, `O=C(Cc1csc(Nc2nc(S)nc3ccccc23)n1)N1CCN(c2cccc(C(F)(F)F)c2)CC1`: “inactive”; `CCOc1ccc2nc(NCCN=C(S)NCCCN(C)C)c(C#N)cc2c1`: “inactive”. Next, `CCCCN=C(S)NNc1c(Cl)cc(Cl)cc1Cl`: “inactive”. To `CCCCC[C@@H](C)N1C[C@H](COCc2ccccc2)Oc2cc(N3CCC[C@H]3CO)ccc2S1(=O)=O` belongs 10 µM (active); to `CN(C)c1ccc(/C=N/NC(=O)c2ccc(Cn3cc(Br)cn3)o2)cc1`, “inactive”.

Regarding `CC1=C(C(=O)Nc2ccc(Cl)cc2)C(c2ccc(C(F)(F)F)cc2)n2nnnc2N1` (stereo unspecified), the Potency is 28.2 µM (active). Next, `COC(=O)/C=C1/SC(NNC(=O)c2ccc(Cl)cc2Cl)=NC1=O`: “inactive”. Next, `CSCCC(NC(=O)COc1ccccc1)C(=O)N(C)Cc1ccc(Cl)cc1Cl` (stereo unspecified): “inactive”; `OC(CNCCC1C=Nc2ccccc21)Cn1c2ccc(Cl)cc2c2cc(Cl)ccc21` (stereo unspecified): 35.5 µM (active); `CCOc1ccc(Cl)cc1S(=O)(=O)N1CCC(C(=O)NC2CC2)CC1`: “inactive”. Next, `O=C(O)CSc1nnc(-c2cccc(S(=O)(=O)N3CCOCC3)c2)n1-c1ccc(F)cc1`: “inactive”.

For the compound `Nc1c(C(=O)N/N=C/c2ccc(F)cc2)oc2nc(-c3ccccc3)cc(-c3ccco3)c12`, the Potency entry is “inactive”. `Cn1ncc2c(ON=C(N)c3ccc(C(C)(C)C)cc3)ncnc21`: the Potency was 39.8 µM (active). To `C=CCn1c(SCc2cccc(F)c2)nc2cc(C(=O)N3CCC(C(N)=O)CC3)ccc2c1=O` belongs “inactive”; to `Cc1c(Cc2ccccc2)c(=O)oc2cc(OC(=O)c3ccccc3)ccc12`, “inactive”; to `COc1ccc(CCn2c(C)cc(C(=O)CCl)c2C)cc1OC`, 39.8 µM (active). Take `CCN=c1ccc(Br)cc(C(=O)/C=C/c2ccc(Cl)cc2)c1O`: the Potency is 31.6 µM (active). Turning to `COc1cccc(/C=C/C(=O)Nc2ccccc2N2CCOCC2)c1`, the Potency result is “inactive”. To `N#Cc1ccccc1Cn1cc(/C=C/[N+](=O)[O-])c2ccccc21` belongs 29.9 µM (active).

Consider `N#Cc1ccc(/C=C\c2[nH]ccc3c4ccccc4nc2-3)cc1`, for which the Potency entry is “inactive”. To `Clc1cccc(Cc2c(-c3ccco3)nc3ccc(Br)cn23)c1` belongs 31.6 µM (active); to `CCOC(=O)/C(C#N)=C1\CC2CCC1(C)C2(C)C` (stereo unspecified), “inactive”.

On to `CC(=O)c1ccc(-c2ccc(C(=O)N(C)Cc3nc(O)c4ccccc4n3)o2)cc1`, for which the Potency result was “inactive”. Regarding `COC(=O)c1ccc(NC(=O)c2c(NCc3ccc(C)o3)sc3c2CCCC3)cc1`, the Potency was 35.5 µM (active). To `CCN(CC)c1ccc2cc(C(N)=O)/c(=N\NC(=O)c3ccncc3)oc2c1` belongs “inactive”.

As to `COc1cc(/C=C2\C=CC(=O)O2)cc(OC)c1`, the Potency result was “inactive”. As to `COc1ccccc1/C=[N+](\[O-])C1SC(=S)N(C)C1(C)C` (stereo unspecified), the Potency result is “inactive”. To `CC(=O)Nc1nn(CC(C)C)c2nc3ccc(C)cc3cc12` belongs “inactive”; to `O=C(Nc1ccc(F)cc1)c1ccc2nc(O)c(O)nc2c1`, “inactive”.

Turning to `Cc1ccc(NC(=O)CSCC(=O)OCc2cc(=O)oc3cc(O)ccc23)c(C)c1`, the Potency result is “inactive”. Next, `Brc1ccc(OCc2nnnn2-c2ccccc2)cc1`: “inactive”; `CCOc1ccc2nc(NCCCNS(=O)(=O)c3ccc(F)cc3)c(C#N)cc2c1`: “inactive”.

As to `C=Cc1ccc(Cn2c(C(=O)O)c(CNCc3cccs3)c3ccc(C)cc32)cc1`, the Potency is 25.1 µM (active). To `CO/N=C(\Cn1ncc(N2CCOCC2)c(Br)c1=O)c1ccc(Cl)cc1` belongs “inactive”.

As to `CN(C)c1ccc(/C=C2\Oc3ccc(C#Cc4cccc(N)c4)cc3C2=O)cc1`, the Potency result was “inactive”. Next, `CCCCNC(=O)CN1C(=O)c2cccc(N)c2C1=O`: “inactive”. Next, `CCOc1ccccc1-n1c(N)c(C(=O)OC)c2nc3ccccc3nc21`: “inactive”; `CC1(C)CCCN(C(=O)c2ccc3c(c2NCCO)C(=O)c2ccccc2C3=O)C1`: 20 µM (active); `NC(c1ccccc1)c1csc(NC(=O)Nc2ccc(OC(F)(F)F)cc2)n1` (stereo unspecified): 39.8 µM (active).
